The test system of the experiment is VDR:RXRa (NR concentration 270 nM, RXRa partner concentration 90 nM). Briefly: PBM binding z-score (relative to random genomic background probes); higher = stronger binding; sequences stand for … in GC…GCGATTGACAGCGTAGAATGAAGG
The procedure: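 Protein-binding microarray (Agilent 4x180K custom design, double-stranded 60-nt probes: 5' GC cap, 34-nt variable region, 24-nt constant primer region; full probe sequence given). Purified or IVT nuclear receptor:RXRα heterodimers (3:1 NR:RXRα, mostly 270:90 nM) or homodimers were incubated for 1 h in PBS with 2% milk and no ligand, then detected with Alexa488 antibodies. Fluorescence from o1-orientation probes (~5 replicates averaged) was converted to z-scores against 500 random hg19 background probes. Variable regions are seed direct-repeat (DR0–DR5) sites, all their single-nucleotide variants and half-site ablations.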
In turn, CCTACTGGGCCAACAAGGTCATTGATGCCGATAA displayed a PBM binding z-score of 5.56.
With ATATGTAGGTTAGGGTCATTTAGAAAGTAGGGAA, the PBM binding z-score was 4.26.
The figure for CCGAGTAGGTTACGAGGGGGCATTCCGTGCGAAT is 4.84; for TCGAGTAGGTTACGGGGGCATTCAAGGATGAAGA it is 3.74.
Under TAGCCTAGGTCATGCGGGCCAGCATAGTGTCGGC stands 2.7.
On to TGTCAAAGTTCTAAGGTAACGTAAGTATCCACAC, for which the PBM binding z-score was 0.479.
Under CCGAGTAGGTTACGATGGGGCATTCAGTGCGAAT stands 0.842; under TCGAGTAGGATACGGGGGCATTCAGGGATGAAGA, 2.49; under CCTACTGGGCCATTCAGAGGTCATTGTTCATATG, 3.9.
Take CGAACTAGGTCAAAGGACAGTGGAAGGCGACGTA: the PBM binding z-score stood at 1.21.
For CGTTCAAGGTCATAGGAGGTCAGTGAAGACAGAT, the PBM binding z-score was found to be 6.67.
Under CGTCCAAGGTCATAAGAGGTCAGTGAAGACAGAT stands 6.96.
Under CGAACTCGGTCACCAGGACAGTGAAGAGGTTGGA stands 1.87; under CCGACGGGGGCAAGGTTACCATAACGCACAGCCA, 3.01.
The figure for CTCGAAAGGTCGTGCTTAGGTGAGTATACCAAAC is 3.36.
In the case of CCGAGTAGGTTACGCGGGGGCATTCAGTGCGAAT, the PBM binding z-score is 5.48.
Under CGAACTAGGTCCCCAGGACAGTGAAGAGGTTGGA stands -0.892.
As to CGTCAAAGTTCTAGGTAACGTAACAGAAAGCAGC, the PBM binding z-score stood at 0.0814.
The figure for CGTCCAAGGTCAAGCTCAGTGAAAGAGACTCGAA is 4.06; for TCGAGTAGGTTACGGGGGCACTCAGGGATGAAGA it is 3.33; for CGGACTAGGTCAAAGGACAGTGAAAGGCGACGTA it is 1.16.
Under ACTAGTTGGTCAGCTGAGGTCACACTCAATTCGG stands 4.54.
The figure for CGAACTAGGTCTCCAGGACAGTGAAGAGGTTGGA is -0.586; for CCTTACGGGTCTCTCCAGGTTATAGCATCGGAGT it is 0.117; for TTACCAAGGTGAAGGTCGTGGATCCCTCTGTAGA it is 1.28.
With CTCGAAAGGTGGTGCTCAGGTGAGTATACCAAAC, the PBM binding z-score is -0.508.
In turn, CGAACTAAGTCATTGACAGGACAGTGAATAGTAA gave a PBM binding z-score of -0.19.
The figure for ATATGTAAGTTAGGGTCATTCAGAAAGTAGGGAA is 4.5; for CCGAGTAGGTGACGAGGGGGCATTCAGTGCGAAT it is 4.37.
The figure for CGTCCAAGGTCAGTGAGGTCAGTGAATGCCGAGT is 7.42; for CGAACTAGGTCAATGGACAGTGAAAGGCGACGTA it is 0.802; for ATATGTAGGTTAGGTTCATTCAGAAAGTAGGGAA it is 4.01.
Under AGAATGAGGTTACCAGAGATCAGGGAAACGCTTG stands 1.72.
In turn, ATATGTAGGGTAGGGTCATTCAGAAAGTAGGGAA gave a PBM binding z-score of 4.48.
As for CCTTACGGGTCTAGGTTATAGCACGGGTGGTACG, the PBM binding z-score was -0.339.
In turn, CGTCGGAGGACAGAAGGTCAGAGCTGTCCGCTTT yielded a PBM binding z-score of 0.797.
The figure for ATATGTAGGTTAGGGTCATACAGAAAGTAGGGAA is 4.24; for CGAACTAGGTCAGAACAGGACATTGAAGGATGAT it is 1.59.
The figure for TAGCCTAGGTCAGATCGGGCCAGTCTACGCTATA is 0.668.
Under CGAACTAGGTCACCAGGACAGGGAAGAGGTTGGA stands 1.91.

Source of the values: the supplement of paper PMC6555819.
